{"source": "PubChem BioAssay AID624483", "about": "(NMMLSC, 2012)", "note": "In all, about 360,000 compounds went through this assay and about 11,000 (3.1%) were called active. Not shown: some 2% with an inconclusive outcome. The list comes from a sample in which actives are over-represented; it also holds similar structures and randomly drawn compounds. A number with no mark means an inactive call. Cut-off read from the data, not from the text of the source: active = fluorescence intensity above about 16000; inconclusive = no clear call, values can overlap the other calls; inactive = below that."}
{"assay": "counter-screen for toxin protease inhibitors: compound fluorescence, primary screen, artefact control for toxin protease inhibitor project, biochemical, multiplex microsphere, HTS (AID 624483)", "settings": "compound autofluorescence counterscreen, microsphere flow cytometry; hits give high values"}
{"smiles": "CCOC(=O)C1=CC[C@@H](c2ccncc2)N(S(=O)(=O)c2ccc(C)cc2)C1", "fluorescence intensity": 6280}
{"smiles": "COc1cccc2cc(C(=O)N3CCN(C(=O)c4ccccc4)CC3)c(=O)oc12", "fluorescence intensity": 2640}
{"smiles": "CC1(C)Cc2ccccc2-c2nc(CN3CCOCC3)[nH]c(=O)c21", "fluorescence intensity": "22300 (active)"}
{"smiles": "COc1ccc(C2=Nc3ccccc3NC(=O)C2N(C(=O)c2cc3ccccc3[nH]2)c2ccccc2)cc1", "note": "(configuration not stated)", "fluorescence intensity": 6050}
{"smiles": "O=C(O)c1ccc(F)c(S(=O)(=O)Nc2ccccc2)c1", "fluorescence intensity": 9990}
{"smiles": "CCCCn1c(SCC(=O)NCC2CCCO2)nc2ccc(N3CCOCC3)cc2c1=O", "note": "(configuration not stated)", "fluorescence intensity": "21100 (active)"}
{"smiles": "CCOC(=O)C1=C(CC)OC(N)=C(C#N)C1c1ccc(F)cc1F", "note": "(configuration not stated)", "fluorescence intensity": 2060}
{"smiles": "CN(C(=O)CN1C(=O)CCSc2ccc(S(=O)(=O)N3CCCC3)cc21)c1ccccc1", "fluorescence intensity": 5730}
{"smiles": "Cc1ccc2c(C)c(C(=O)N(C)Cc3ccncn3)oc2c1C", "fluorescence intensity": 5730}
{"smiles": "CCCCc1c(-c2ccc(Cl)cc2)ncn1CCc1ccccc1OC", "fluorescence intensity": 6340}
{"smiles": "CCc1cc(=O)oc2cc(C)cc(OCC(=O)N3CCC[C@@H]3C(=O)O)c12", "fluorescence intensity": 5750}
{"smiles": "CSc1nsc(SCC(=O)Nc2cc(C(=O)O)ccc2C)n1", "fluorescence intensity": 4170}
{"smiles": "Cc1ccc(SCc2cc(=O)[nH]c(N3CCCCC3)n2)cc1", "fluorescence intensity": 4420}
{"smiles": "Cc1ccc(C(=O)O)cc1S(=O)(=O)NCC1CCCO1", "note": "(configuration not stated)", "fluorescence intensity": 8490}
{"smiles": "O=C(NCCc1ccccc1)c1cccc(NC(=O)c2ccccc2)c1", "fluorescence intensity": 3070}
{"smiles": "CCc1oc(-c2ccc(OC)cc2)c(C(=O)OCCCCCO)c1C(C)OCCO", "note": "(configuration not stated)", "fluorescence intensity": 5030}
{"smiles": "Cc1nc2c(OCc3ccc(Cl)cc3)cccn2c1N(C)Cc1cccs1", "fluorescence intensity": 3830}
{"smiles": "CCCNC(=O)C1(C)CCN1C(=O)Cc1ccc(-c2ccccc2)cc1", "note": "(configuration not stated)", "fluorescence intensity": 3250}
{"smiles": "CNc1nnc(-c2ccco2)s1", "fluorescence intensity": 4180}
{"smiles": "O=C(NCc1ccco1)c1cccc(-c2ccc3nncn3c2)c1", "fluorescence intensity": 3920}
{"smiles": "CCOC(=O)Cn1c(CN(Cc2ccccc2)Cc2ccccc2)nc2c1c(=O)[nH]c(=O)n2C", "fluorescence intensity": 11200}
{"smiles": "COc1cc2ccccc2cc1C(=O)Nc1ccccc1C", "fluorescence intensity": 3900}
{"smiles": "CN1C(=O)C2(OCCCO2)c2cc(Cl)ccc21", "fluorescence intensity": 3420}
{"smiles": "O=C(NCc1ccccc1)C1c2ccccc2OCC(=O)N1C1CC1", "note": "(configuration not stated)", "fluorescence intensity": 5460}
{"smiles": "CC1(C(=O)NS(=O)(=O)c2ccc(Cl)cc2)CCN1C(=O)CC1CCCC1", "note": "(configuration not stated)", "fluorescence intensity": 3020}
{"smiles": "Cc1ccccc1OCc1nnc(SCC(=O)N2c3ccccc3Sc3ccc(Cl)cc32)o1", "fluorescence intensity": "20200 (active)"}
{"smiles": "CCOC(=O)C1(CCc2ccccc2)CCN(Cc2ccco2)CC1", "fluorescence intensity": 2080}
{"smiles": "CCCCCCOC(=O)NCC(O)c1ccccc1", "note": "(configuration not stated)", "fluorescence intensity": "17600 (active)"}
{"smiles": "CC(C)CCNC(=O)CCNS(=O)(=O)c1ccc(Cl)cc1", "fluorescence intensity": "19700 (active)"}
{"smiles": "O=S(=O)(NCCNS(=O)(=O)c1ccccc1)c1ccccc1", "fluorescence intensity": "22900 (active)"}
{"smiles": "COc1cccc(CN2C(=O)CCC2(C)C(=O)NC2CCCCCC2)c1", "note": "(configuration not stated)", "fluorescence intensity": "21300 (active)"}
{"smiles": "CCOC(=O)N1CCC(C(N)=O)CC1", "fluorescence intensity": 4320}
{"smiles": "O=C(OCC#CCSc1nnc(-c2ccncc2)o1)c1sc2ccccc2c1Cl", "fluorescence intensity": 2840}
{"smiles": "CC(C)NC(=O)CSc1ccccc1C(=O)NCc1ccc2c(c1)OCO2", "fluorescence intensity": 2170}
{"smiles": "CCOc1ccc(NC(=O)CC2NCCNC2=O)cc1", "note": "(configuration not stated)", "fluorescence intensity": 4570}
{"smiles": "CCOC(=O)[C@]12CCCC=C1N(Cc1ccc(Cl)cc1Cl)C(=O)[C@H](CC(=O)N1CCCCC1)C2", "fluorescence intensity": 6000}
{"smiles": "COc1ccc(NC(=O)CCC(=O)Nc2nnc(C3CCCCC3)s2)cc1", "fluorescence intensity": 5270}
{"smiles": "CC(=O)c1cccc(NC(=S)N2CCCC2)c1", "fluorescence intensity": 4420}
{"smiles": "Cc1cc2ccccn2c1C(=O)c1cccc(F)c1", "fluorescence intensity": 3460}
{"smiles": "COc1ccc(C(=O)NCc2nnc(SCCOc3ccccc3)n2C)cc1", "fluorescence intensity": 5100}
{"smiles": "Cc1nnc2sc(-c3ccco3)nn12", "fluorescence intensity": "20800 (active)"}
{"smiles": "CCOc1cc(C)c(Cl)cc1S(=O)(=O)n1nnc2ccccc21", "fluorescence intensity": 10500}
{"smiles": "CCn1c(Cc2cccs2)nnc1SCC(=O)c1ccc(C)cc1", "fluorescence intensity": "23000 (active)"}
{"smiles": "COc1cccc(NC(=O)Nc2ccc(F)cc2)c1", "fluorescence intensity": 3940}
{"smiles": "Cn1cc(CCC(=O)NCc2ccc3c(c2)OCO3)c2ccccc21", "fluorescence intensity": "22500 (active)"}
{"smiles": "COc1ccc(Cl)cc1NC(=O)CN(C)C(=O)c1ccc2n[nH]nc2c1", "fluorescence intensity": 7700}
{"smiles": "COc1ccc(CC(N)c2csc(NC(=O)NC(c3ccccc3)c3ccccc3)n2)cc1", "note": "(configuration not stated)", "fluorescence intensity": 3610}
{"smiles": "N#Cc1c(/N=C/N2CCCC2)oc(-c2ccccc2)c1-c1ccccc1", "fluorescence intensity": 3080}
{"smiles": "CC(=O)c1ccc(N2CCN(S(=O)(=O)c3ccc4c(c3)CC(=O)N4C)CC2)cc1", "fluorescence intensity": 4560}
{"smiles": "CCOc1cccc(OCCCOc2cccc3cccnc23)c1", "fluorescence intensity": 2100}
{"smiles": "C=CCNCCCCOc1ccccc1", "fluorescence intensity": 2600}
{"smiles": "CC(=O)NS(=O)(=O)c1ccccc1", "fluorescence intensity": 6630}
{"smiles": "COc1ccc(OC(C)C(=O)Nc2cccnc2)cc1", "note": "(configuration not stated)", "fluorescence intensity": "23000 (active)"}
{"smiles": "O=C(Nc1cc(=O)[nH]c2ncnn12)c1ccccc1Cl", "fluorescence intensity": "16500 (active)"}
{"smiles": "CC(=O)NC(C)(C)C1CC=C(C)/C(=N\\O)C1", "note": "(configuration not stated)", "fluorescence intensity": "17100 (active)"}
{"smiles": "O=C1NC[C@H](CCCCN2CCN(CCc3ccccc3)C(=O)C2=O)N(CC2CCCCC2)C1=O", "fluorescence intensity": 5200}
{"smiles": "Cc1ccc(N2C(=O)CC(Nc3cccc4ccccc34)C2=O)cc1", "note": "(configuration not stated)", "fluorescence intensity": 3720}
{"smiles": "CC(C)C1C(=O)N(Cc2cn(CCC3OCCO3)nn2)CCS(=O)(=O)N1Cc1ccc(-c2ccccc2C(F)(F)F)cc1", "note": "(configuration not stated)", "fluorescence intensity": 5850}
{"smiles": "C[N+](C)(C)CCNC(=O)c1c[nH]c2ccccc12", "fluorescence intensity": 5520}
{"smiles": "CC(=O)Nc1ccc(NC(=O)C2CCCN(S(=O)(=O)c3ccc(Cl)cc3)C2)cc1", "note": "(configuration not stated)", "fluorescence intensity": 5830}
{"smiles": "CCOc1ccccc1C1C(C(=O)OC)=CN(C)C=C1C(=O)OC", "fluorescence intensity": "19700 (active)"}
{"smiles": "Cc1ccn(CC(=O)NC2CCCN(Cc3ccccc3F)C2)n1", "note": "(configuration not stated)", "fluorescence intensity": 3870}
{"smiles": "CS(=O)(=O)N1CCCCC1c1cc(C(=O)NCc2ccccc2)no1", "note": "(configuration not stated)", "fluorescence intensity": 2870}
{"smiles": "CCCc1cc(=O)[nH]c(SCC(=O)Nc2ccc(C(=O)Nc3ccccc3OC)cc2)n1", "fluorescence intensity": 3560}
{"smiles": "CC(=O)OC[C@@H]1CN(Cc2ccccc2)C[C@H](n2cnc3c(NCc4ccco4)ncnc32)O1", "fluorescence intensity": 3590}
{"smiles": "CCOC(=O)CSc1nnc(CNC(=O)c2ccco2)n1-c1ccc(F)cc1", "fluorescence intensity": 8100}
{"smiles": "c1cc(-c2ccc3[nH]ccc3c2)n2ccnc2c1", "fluorescence intensity": 3500}
{"smiles": "O=C(NCc1ccccc1Cl)c1csc([C@@H]2O[C@H](CO)[C@@H](O)[C@H]2O)n1", "fluorescence intensity": 3690}
{"smiles": "CSc1nc(-c2ccco2)nn1C(=O)CCc1ccccc1", "fluorescence intensity": "22700 (active)"}
{"smiles": "Cc1cc2nc(-c3ccco3)c(Cc3cccc(F)c3)n2c(C)c1Br", "fluorescence intensity": 5860}
{"smiles": "O=C(NC1CCCC1)c1ccc(Br)s1", "fluorescence intensity": "17100 (active)"}
{"smiles": "Cc1cccc(OCCNC(=O)CSc2ccc(C(F)(F)F)cc2[N+](=O)[O-])c1", "fluorescence intensity": 2620}
{"smiles": "Cc1cc(C)cc(Oc2nc3c(C)cccn3c(=O)c2/C=C(\\C#N)C(=O)NC2CCS(=O)(=O)C2)c1", "note": "(configuration not stated)", "fluorescence intensity": 2120}
{"smiles": "Brc1ccc(C2CC(c3ccccc3)=Nc3ccccc3N2)cc1", "note": "(configuration not stated)", "fluorescence intensity": 2950}
{"smiles": "Cc1c(C(=O)Nc2ccccn2)oc2ccc(Br)cc12", "fluorescence intensity": 5620}
{"smiles": "CCc1ccccc1NC(=O)CN1CCN(C(=O)c2cc(C3CC3)nn2-c2ccccc2)CC1", "fluorescence intensity": 3950}
{"smiles": "O=C(CN1CCOCC1)Nc1ccccc1", "fluorescence intensity": 4280}
{"smiles": "Cc1cc(OC(C)C(=O)NC2CC(C)(C)NC(C)(C)C2)c2c(C)cc(=O)oc2c1", "note": "(configuration not stated)", "fluorescence intensity": 6440}
{"smiles": "O=C(Nc1cccnc1)c1noc2c1CCCCC2", "fluorescence intensity": "24400 (active)"}
{"smiles": "CCCCCc1c(Cc2ccccc2)ncn1CCc1ccccc1OC", "fluorescence intensity": 4640}
{"smiles": "CCc1ccc(OC2(C)CCN(CCOc3ccc(C)cc3)C2)cc1", "note": "(configuration not stated)", "fluorescence intensity": 3880}
{"smiles": "CC1(C)Cc2ccccc2-c2[nH]c(=S)[nH]c(=O)c21", "fluorescence intensity": 4400}
{"smiles": "Cn1nc(-c2ccc(Cl)cc2)c2cc(C(=O)NCc3ccco3)sc21", "fluorescence intensity": 5560}
{"smiles": "CC1(C(=O)Nc2cccnc2)Cc2c(-c3ccccc3)ccnc2O1", "note": "(configuration not stated)", "fluorescence intensity": 2820}
{"smiles": "CCCCN1CC(N2CCN(Cc3cccc(C)c3)CC2)CS1(=O)=O", "note": "(configuration not stated)", "fluorescence intensity": 6580}
{"smiles": "COCCNC(=O)c1ccc(S(=O)(=O)c2ccc(Cl)cc2)c(NC(C)=O)c1", "fluorescence intensity": 3030}
{"smiles": "Cc1cc(-c2ccccc2)nc(N2CCC(C(=O)NC34CC5CC(CC(C5)C3)C4)CC2)n1", "fluorescence intensity": 3890}
{"smiles": "COc1ccc(OCCCCN2CCC(C)CC2)cc1", "fluorescence intensity": 3010}
{"smiles": "COc1ccc(NC(=O)C(Br)C(C)C)cc1", "note": "(configuration not stated)", "fluorescence intensity": 3200}
{"smiles": "COc1ccc(Cl)cc1-c1cc(C(=O)Nc2cc(OC)c(OC)c(OC)c2)[nH]n1", "fluorescence intensity": 3880}
{"smiles": "CCOc1ccc(C)cc1S(=O)(=O)NC1CCCCCC1", "fluorescence intensity": 5960}
{"smiles": "CCc1cc(=O)oc2cc(C)cc(OC(C)C(=O)O)c12", "note": "(configuration not stated)", "fluorescence intensity": "22000 (active)"}
{"smiles": "COc1ccccc1Cc1c(-c2ccc(Cl)cc2)nc2c3ccccc3ccn12", "fluorescence intensity": 6870}
{"smiles": "Cc1cccc(NC(=O)C2CCN(C(=O)NC3CCCCC3)CC2)c1", "fluorescence intensity": 3730}
{"smiles": "Cc1ccc(S(=O)(=O)N2CCN(C)CC2)cc1C(=O)NC1CCCCC1", "fluorescence intensity": 4410}
{"smiles": "O=C(c1noc2c1CCCC2)N1CCc2ccccc2C1", "fluorescence intensity": 3010}
{"smiles": "CCOc1ccc(-c2nnn(CC(=O)N3CCN(c4ccc(F)cc4)CC3)n2)cc1OCC", "fluorescence intensity": 6120}
